In the library only some 11% were active in any assay of this set; here they are far more common.
IL1B secr inh: inflammasome signaling inhibition, IL-1 beta readout. activity change, % at 57.5 µM. actives 4.7% (n = 360,000). AID 743279. THP-1 LPS/ATP IL-1B secretion, AlphaLISA, 16 h; stronger effect = lower value; in the data active = activity change below about -50%; inconclusive = mostly about -30% to -49%; note: % is set by controls: 0 for no effect and ±100 for the full control effect
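THP-1 cells pretreated 1 hr with compounds (up to 57.5 uM final), then stimulated with LPS (250 ng/mL final) plus ATP (1.25 mM final); secreted IL-1B measured by AlphaLISA after 16 hr, decreased signal indicating inhibition.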
RORgamma inh: inhibitors of mouse ROR gamma transcriptional activity; P51450; Drosophila S2 Gal4-RORgamma UAS-luciferase reporter, 20 h; Potency, µM (series often up to 53.6 µM), for the others: at the top dose activity change, negative = inhibition, usual class: inhibitors; actives 5.4% (n = 310,000); AID 2551; note: potency is the fitted concentration of half-maximal effect; % is set by controls: 0 for no effect and ±100 for the full control effect; nearly all actives have a fitted effect of over 60% in size
Target sequence (P51450 whole entry, looked up, the tested form may be a part): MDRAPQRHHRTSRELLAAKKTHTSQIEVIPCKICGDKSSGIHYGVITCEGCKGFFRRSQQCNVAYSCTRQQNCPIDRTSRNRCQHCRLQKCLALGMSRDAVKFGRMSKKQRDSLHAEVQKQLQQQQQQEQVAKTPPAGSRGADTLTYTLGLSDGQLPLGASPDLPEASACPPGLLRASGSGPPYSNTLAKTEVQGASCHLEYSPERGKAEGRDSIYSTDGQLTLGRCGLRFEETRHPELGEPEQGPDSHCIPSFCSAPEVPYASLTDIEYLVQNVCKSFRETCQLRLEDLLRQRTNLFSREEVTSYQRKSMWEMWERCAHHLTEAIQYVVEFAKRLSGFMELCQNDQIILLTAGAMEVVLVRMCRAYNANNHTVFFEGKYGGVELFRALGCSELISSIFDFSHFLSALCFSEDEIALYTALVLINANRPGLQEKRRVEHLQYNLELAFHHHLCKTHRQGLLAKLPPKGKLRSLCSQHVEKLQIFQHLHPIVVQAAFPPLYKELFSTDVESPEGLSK
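Using a luciferase readout, inhibitors were identified by reduced reporter activity in Drosophila cells coexpressing a copper-inducible Gal4–ROR gamma fusion and UAS-driven Photinus luciferase, incubated 20 hr after 700 uM copper sulfate.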
MCF10A rerep: induces DNA re-replication in MCF 10a normal breast cells; MCF 10A DNA re-replication, Hoechst nuclear intensity, 48 h; Potency, µM (top dose mostly 46.1 µM), inactives show at the highest dose activity, positive = re-replication, actives largely listed as activators; actives 2.9% (n = 350,000); AID 624296; note: potency is the fitted concentration of half-maximal effect; % of control where 0% means no effect; nearly all actives have a fitted effect of over 50% in size
VP16 counter: counter-screen for ROR gamma inhibitors: Gal4-VP16 reporter; Drosophila S2 Gal4-VP16 UAS-luciferase, luminescence, 20 h; Potency, µM (highest dose often 53.6 µM), inactives show at the top dose activity, negative = inhibition, hits mostly inhibitors; actives 3.5% (n = 310,000); AID 2546;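 note: Gal4-VP16 expression switched on by copper sulfate through the metallothionein promoter; potency is the fitted concentration of half-maximal effect; % is set by controls: 0 for no effect and ±100 for the full control effect; nearly all actives have a fitted effect of over 50% in size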
SW480 rerep: inducers of DNA re-replication in SW480 colon cancer cells | SW480 DNA re-replication, Hoechst DNA content imaging, 48 h | Potency, µM (doses to about 46.1 µM), for inactives: at the highest dose re-replication activation, hits mostly activators | actives 1.8% (n = 340,000); note: potency is the fitted concentration of half-maximal effect; % of control where 0% means no effect; nearly all actives have a fitted effect of over 55% in size
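Cells (250 per well) received 23 nL compound or DMSO by pin tool and were kept 48 hr at 37 C, 5% CO2. Nuclei were then stained with Hoechst for 40 min and scanned for DNA content.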
* marks the source's active call; other numbers are inactive results; ? = inconclusive; · = no result shown; [ ] = another dose, or the depositor's remark. Unless noted, calls come from the whole dose curve; as a rule, active = well fitted curve in the direction sought with a large enough effect; inconclusive = small, poorly fitted or top-dose-only effect, or another doubt; inactive = no such curve, though single readings can be large; an effect the other way counts as inactive or inconclusive.

SMILES	IL1B secr inh	RORgamma inh	MCF10A rerep	VP16 counter	SW480 rerep
COc1ccc(CN2C(=O)C(CC(=O)NCCCN(C)C)CC(C(=O)N(C)C)=C2C)cc1 (configuration not stated)	19.2	·	·	·	·
COc1ccc(-c2ccccc2)cc1NC(=O)[C@@H]1O[C@H](CO)[C@H](O)[C@H](O)[C@H]1O	-5.8	·	·	·	·
CCC(=O)N1CCN(c2c(Cl)cccc2[N+](=O)[O-])CC1	-4.2	-17.4%	-10.3%	12.4%	-2.3%
CC(C)C[C@H](NC(=O)c1nc[nH]c1C(=O)NCCCCCNC(=O)OC(C)(C)C)C(=O)OCc1ccccc1	21.9	12.6µM*	?	6.31µM*	-0.5%
CC(C)NC(=O)C1CCN(C2CCN(C(=O)c3cc4c(s3)CCCCC4)CC2)CC1	5.2	10µM*	0.8%	7.94µM*	-2.5%
Fc1ccc(Nc2nc(N3CCOCC3)c3ccccc3n2)cc1	-78.0*	3.0%	?	-0.2%	3.9%
Cc1nc(N2CCCCC2)c2c(C)c(C(=O)Nc3cccc(C(F)(F)F)c3)sc2n1	-7.7	-31.1%	18.4µM*	?	-148.8%
CCC(CC)CN1CCN=C1N(C)C	8.6	-1.7%	-0.6%	4.0%	-0.5%
Cc1ccc(S(=O)(=O)N2CC(O)C[C@H]2C(=O)OCC(=O)Nc2ccc(N3CCCCC3)cc2)cc1C (some centres not stated)	-1.4	·	13.5%	·	2.5%
CC(=O)NCc1ccc(C(=O)CCl)s1	-17.4	11.2µM*	?	7.08µM*	?
C=CCNC(=S)NNC(=O)c1ccc(OCCCC)cc1	8.4	8.91µM*	17.6%	?	-2.2%[9.22 µM]
O=[N+]([O-])c1cccc(C2NCC(c3ccccc3Cl)c3c2[nH]c2ccccc32)c1 (configuration not stated)	-63.1*	13.9%	?	2.8%	?
COc1ccc(CCCc2n[nH]c(=S)o2)cc1C	23.4	10µM*	-1.6%	-2.2%[10 µM]	2.7%
Clc1ccc(CNc2ccccn2)cc1	?	11.4%	?	?	-0.5%
Cc1oc(=O)c(NC(=O)c2ccccc2)cc1C(=O)c1ccccc1	0.5	?	23.1µM*	12.6µM*	20.6µM*
FC(F)(F)c1ccccc1NC(=S)Nc1cccc(Cl)c1	-3.7	?	-7.0%	8.9%	-2.6%
Cc1cc(C)c(C)c(S(=O)(=O)N2CCN(c3ncnc4ccccc34)CC2)c1C	9.0	·	18.4µM*	·	1.4%
Cc1ccc(NC(=O)Cc2ccsc2)cc1Cl	-8.1	17.5%	-12.2%	8.9%	-0.7%
COC(=O)NC(c1ccc(F)cc1)C(C(C)=O)C(=O)OC (configuration not stated)	·	-9.1%[10 µM]	·	-1.7%[10 µM]	·
O=C([C@H]1O[C@@H](n2ccc(=O)[nH]c2=O)[C@H](O)[C@@H]1O)N(CCC1=CCCCC1)CC1CC1	9.4	·	·	·	·
Cc1ccc(Nc2cc(C)nn2-c2nc(C)cc(=O)[nH]2)cc1	-110.3*	0.178µM*	?	0.631µM*	?
CCCCC(=O)Nc1ccc(NC(=S)NC(=O)c2cccs2)cc1OC	0.0	10µM*	2.1%	?	11.0%
O=C1CC(c2ccc3c(c2)OCCO3)Oc2ccccc21 (configuration not stated)	-12.3	-12.2%	?	-5.8%	?
Cc1[nH]nc2c1C(C(C)C)C(C#N)=C(N)O2 (configuration not stated)	-87.0*	6.9%	?	-1.5%	-4.1%
COc1cccc(/C=N/NC(=O)CNC(=O)c2ccco2)c1O	77.2	1.58µM*	1.5%	20µM*	?
SMILES	IL1B secr inh	RORgamma inh	MCF10A rerep	VP16 counter	SW480 rerep
O=C(COc1cc(F)ccc1[N+](=O)[O-])Nc1ccc(N2CCCCC2)cc1	-67.0*	·	?	·	16.5%
C[C@H]1C2=C3C(C[C@H]4C(=O)N(c5ccccc5)C(=O)[C@H]4[C@H]3[C@@]3(Cc4ccccc4)C(=NCCc4c[nH]c5ccccc45)OC(=O)N3C2=O)[C@H]2C(=O)N(c3ccccc3)C(=O)[C@H]21 (some centres not stated)	·	2.5%	·	5.2%	·
N#Cc1ccccc1OCC(=O)Nc1nnc(C2CC2)s1	-12.8	·	20.7%	·	8.4%
O=C1OCC/C1=C\c1ccc2c(c1)OCO2	-8.3	2.8%	8.3%	26.9%	9.8%
C[C@@H]1O[C@H]2C3=C(C(=O)[C@H]4O[C@@H]4[C@H]3O)[C@@H]1[C@@H]1[C@@H](C)OC=C3[C@H](O)[C@H]4O[C@@H]4/C(=N\OCc4ccccc4)[C@]312	·	-27.5%[10 µM]	·	2.5%[10 µM]	·
c1ccc(NC2=Nc3cccc4cccc2c34)cc1	?	?	-39.2%	?	-2.5%
COc1ccc(-c2csc(NNC3=NCCCCC3)n2)cc1	-11.6	?	?	?	?
CS(=O)(=O)c1ccc([C@@H](O)[C@@H](COC(=O)CN)NC(=O)C(Cl)Cl)cc1	·	24.9%	-1.4%	-6.2%	-2.7%
O=C(NCC1(N2CCOCC2)CCCCC1)c1cccc(S(=O)(=O)N2CCc3ccccc3C2)c1	-9.6	-0.5%	14.6µM*	-10.8%	5.6%
Cc1ccc(C(c2nnnn2Cc2ccccc2)N2CCN(Cc3ccccc3)CC2)cc1 (configuration not stated)	?	4.6%	16.4µM*	-8.0%	-1.4%
CCOc1c(Cl)cc(/C=N/NC(N)=S)cc1OC	154.8	7.08µM*	20.1%	15.8µM*	0.4%
CNC(=O)C1(C)CCN1C(=O)Cc1ccc(C(C)C)cc1 (configuration not stated)	17.2	·	·	·	·
COc1ccc2c(c1)c(=O)oc1cc(OCC(=O)NC3CCCCC3)ccc12	?	0.6%	10.3µM*	-10.7%	-0.7%
COc1ccc(OC)c(/C=C2\S/C(=N/NC(=O)c3ccc4ccccc4c3)NC2=O)c1	18.7	1.41µM*	16.4µM*	?	1.6%
Cc1cccc(C)c1O	·	25.5%	·	-0.4%	·
CC(C)C[C@H]1CNC(=S)N1C[C@H]1CCCN1C[C@H](CC(C)C)N1C[C@H](Cc2ccc(O)cc2)N(CC2CCCCC2)C1=S	-61.9*	·	·	·	·
Cc1ccccc1CN1C[C@@H]2C[C@@H](c3cn[nH]c3-c3ccccc3)N3CCC[C@@]23C1=O	-63.0*	13.9%	12.2%	-17.3%	11.4%
C[C@@H]1CN([C@@H](C)CO)C(=O)CCCn2nncc2CO[C@@H]1CN(C)S(=O)(=O)c1ccc(F)cc1	12.3	·	·	·	·
Oc1ccccc1CN1CCN(C(O)(c2ccccc2)c2ccccc2)CC1	?	-16.2%	8.4%	-9.4%	2.1%
COc1ccnc2c1c(=O)n(Cc1cccc(Cl)c1)c(=O)n2C	30.6	6.9%	1.3%	1.6%	0.9%
Cc1c(NC(=O)C(C)OC(=O)COc2ccccc2)c(=O)n(-c2ccccc2)n1C (configuration not stated)	28.4	2.2%	-1.4%	3.7%	-3.1%
COc1ccc(NC(=S)N2CCC(Cc3ccccc3)CC2)cc1OC	20.3	12.6µM*	1.7%	15.8µM*	-3.4%
CC(C)(C)OC(=O)C(Cc1ccc(OC(C)(C)C)cc1)NC(=O)CNC(=O)OCc1ccccc1 (configuration not stated)	-70.8*	?	?	?	-30.3%
COc1ccc(CNC(=O)C[C@H]2C[C@H](C(=O)N3CCCCC3)[C@@]3(C)c4[nH]c5ccc(Cl)cc5c4CCN3C2=O)cc1OC	-56.3*	·	-4.2%	·	?
CC(=O)NCCC(=O)NCc1ccc(F)cc1	-8.1	4.4%	0.2%	-7.1%	0.5%

Assay outcomes deposited in PubChem by National Center for Advancing Translational Sciences (NCATS).
